# Results as given in ChEMBL document CHEMBL3988442, “University of Dundee, Small-Polar-MMV Screening Library” (2021).
# Values joined by “and” are separate entries in the source; they are usually repeats but may differ in a detail not shown here. Equal entries are not always repeated. Among all 34,000 compounds or so, about 290 (0.85%) showed an effect of 50% or more. Many of the other results were omitted from the sample, so strong results are more common in it than they were.
# Test system: Plasmodium falciparum
# Assay: Plasmodium falciparum sporozoite viability assay
# Assay type: functional, organism-based
# Set-up: scale not given: in the data most compounds retested in dose-response had high values
Structure (SMILES),Percent Effect,Percent Effect (10 mM as filed; unlikely as a test dose)
O=C(CCn1cc(Cl)cn1)Nc1ccc2c(c1)OCCO2,–,65.57% and 50.96%
Cn1ccnc1CN1CCN(CC(=O)NCc2cccs2)CC1,11.24%,–
Cc1cccc(-c2noc([C@@H]3Cc4nc[nH]c4CN3)n2)c1,–,77.23% and 75.76%
NC(=O)Cn1cc(NC(=O)N2CCCC(O)C2)cn1 (stereo not given),9.794%,–
Cc1nnc(CN(C)Cc2nc3c(s2)CCCC3)o1,–,69.64% and 55.12% and 51.62%
Cc1nccn1CC1CCCN1S(=O)(=O)Cc1ccc(F)cc1 (stereo not given),5.478%,–
CN(Cc1cccs1)C(=O)Cn1cc(NC(=O)C(C)(C)C)cn1,-1.695%,–
CC(=O)N(Cc1ncc(C)o1)C1CCN(Cc2csc(C)n2)C1 (stereo not given),8.537%,–
Cc1cccc2sc(NC(=O)CN3CCCC(O)(CO)C3)nc12 (stereo not given),–,-25.02% and -31.47%
CCn1ccc(C(=O)N(C)Cc2cnn(-c3cccc(OC)c3)c2)n1,–,-38.3% and -41.56%
Cl.Cl.NCC(=O)N1CCCC(c2ccnc(Nc3cnccn3)n2)C1 (stereo not given),10.19%,–
CCOC(=O)[C@@H]1[C@@H](O)C(=O)N(C)C12CCN(C(=O)c1ccco1)CC2,7.177%,–
CC(C)N1CCO[C@@H]2CN(C(=O)NCc3ccccc3)CC[C@@H]2C1.O=C(O)C(F)(F)F,8.185%,–
CSCCc1nc(C(C)C)nn1-c1ccncc1C,–,-19.09% and -18.73%
CN(C)CC1CN(Cc2nc(-c3ccccn3)no2)CCO1 (stereo not given),24.23%,–
O=C(Cn1cnc2cc3c(cc21)OCCCO3)NCCc1ccccc1,–,3.571% and -13.25% and -3.678%
Cc1ccc(CN(C)C(=O)CNC(=O)N2CCc3ccccc3C2)o1,1.19%,–
COc1cccc(C(=O)Nc2ccc(OC3CCN(C)CC3)cc2)c1,–,24.26% and 49.56% and 59.7%
CSc1ccc(-c2nc(CN3CCC(NC(C)=O)C3)c(C)o2)cc1 (stereo not given),–,76.12% and 85.32% and 90.74%
COc1ccccc1CNC(=O)CNCCn1cc(C)cn1,7.81%,–
O=C(Cn1cc(C2CC2)nn1)N(Cc1ccco1)CC1CCCO1 (stereo not given),-0.6519%,–
CCc1nc(CN2CCCC(N(C)Cc3cnn(C)c3)C2)no1 (stereo not given),-6.257%,–
CCC(=O)N1CCC(Cc2ccccc2-c2cccc(C)c2)(C(N)=O)C1 (stereo not given),2.181%,–
Cc1ncc2c(n1)CN(Cc1nnc(-c3occc3C)o1)CC2,–,65.26% and 48.37% and 69.52%
CCn1ncc2c1CCCC2NCc1csc(COC)n1 (stereo not given),–,-19.65% and -19.45%

Structure (SMILES),Percent Effect,Percent Effect (10 mM as filed; unlikely as a test dose)
CCc1nc(CC(=O)N2CCCCC2Cn2cccn2)cs1 (stereo not given),3.352%,–
OC1CCN(c2ccc(CNc3nc4ccccc4s3)cc2F)CC1,–,62.02% and 41.95% and 71.05%
CC(C)c1n[nH]c(C(=O)Nc2ccnn2C(C)C)c1Br,–,92.02% and 87.97% and 88.19%
Cc1nn(C)c(Cl)c1C1CCCN1C(=O)c1cc(C2CC2)on1 (stereo not given),6.06%,–
CC(C)(CO)Nc1cc(-c2ccncc2)ncn1,-5.504%,–
CC(O)CN1CCN(Cc2csc(-c3cnn(C)c3)n2)CC1 (stereo not given),8.176%,–
CCC1CN(C(=O)c2ncccc2O)CCC(=O)N1Cc1ccccc1 (stereo not given),–,-58.66% and -61.44%
c1ccc(-c2ccc(CN3CCOC(Cn4cncn4)C3)cc2)cc1 (stereo not given),-3.122%,–
CC(=O)N1CCN(Cc2coc(-c3cccc(F)c3)n2)CC1,–,-29.73% and -43.84% and -27.15%
CCc1cnc(COc2ccc(OC3CCCCNC3=O)cc2)o1 (stereo not given),–,-31.83% and -45%
NC(=O)Cn1c(CO)cnc1SCC(=O)NCc1ccccc1Cl,–,-15.15% and -22%
CN(Cc1noc(C2CC2)n1)C1CCN(CC(=O)N2CCOCC2)C1 (stereo not given),4.316%,–
Cc1ccc(Nc2nccc(C3CCCN(CC(=O)N(C)C)C3)n2)nc1 (stereo not given),–,76.43% and 66.32% and 68.98%
COc1ccc(C(C(=O)O)N2CCC(Cn3cccn3)CC2)cc1F (stereo not given),–,-7.781% and -11.29%
CCCNC(=O)c1ncn2c1CN(CC(C)C)S(=O)(=O)c1ccccc1-2,20.71%,–
COc1ccc(NC(=O)c2cnc(C3CCN(C)CC3)nc2C)cc1,-1.219%,–
OCC(CO)N1CCCC(Cc2cnc(Nc3ccccn3)cn2)C1 (stereo not given),3.086%,–
Cc1noc(C)c1C(=O)NCc1cccnc1N(C)C,5.354%,–
Cc1oncc1C(=O)N1CC[C@H]2[C@@H]1CCC(=O)N2CC1CCOCC1,5.199%,–
CCn1cc(NC(=O)NCCc2ccc3c(c2)OCCO3)cn1,-0.8103%,–
COC(=O)CSCc1noc(-c2ccc(C)cc2)n1,–,97.51% and 95.63%
CC(=O)NC1CCCN(C(=O)Nc2cccnc2-n2cccn2)C1 (stereo not given),-4.732%,–
CCN(CC)S(=O)(=O)c1cc2c3c(c1)c(C)cc(=O)n3CC2,16.61%,–
Cc1cnc(CCNc2cccc(CC3CCCNC3)n2)s1.Cl (stereo not given),-6.2%,–
COCCn1cc(CC(=O)Nc2nc3c(s2)CCC3)c2ccccc21,–,1.19% and -4.41% and -3.323%

Structure (SMILES),Percent Effect,Percent Effect (10 mM as filed; unlikely as a test dose)
CC(C)NC(=O)C1CN(C(=O)Nc2ccc(F)cc2)CC12CCOCC2 (stereo not given),-6.778%,–
Cc1cc(C)n(CC2CN(Cc3nc4ccccc4s3)CCO2)n1 (stereo not given),–,66.96% and 52.93% and 45.91%
CC(C)N1CCN(C)CC(Cc2cc(N(C)C)ncn2)C1 (stereo not given),2.091%,–
COCCc1noc(CN2CCCC2Cn2nc(C)nc2C)n1 (stereo not given),16.37%,–
CC(C)(C(=O)N[C@@H]1CCC[C@@H](O)[C@@H]1O)c1cccc(F)c1,7.186%,–
O=C(CCn1ccnc1)N1CCC(c2nnc(-c3ccccn3)o2)CC1,18.74%,–
CC(C)c1nccn1-c1cncc(C2CCCN(C3CCCC3)C2)n1 (stereo not given),-6.527%,–
Cc1cccnc1C(Cc1ccsc1)NCc1cnc(N(C)C)nc1 (stereo not given),-1.422%,–
CCC(=O)N1CCCC(c2nc(N(C)C)ncc2-c2ccc(F)cc2)C1 (stereo not given),2.091%,–
CN[C@@H]1CCC[C@@H](Oc2ccccc2Oc2ccc(C)cc2)[C@@H]1O,14.14%,–
COCCN(C)c1ccc(NCc2cccnc2)nc1,–,21.13% and 22.11%
CC(C)c1n[nH]c(C(=O)NC(C)c2ccncc2)c1Br (stereo not given),–,40.84% and 49.25% and 43.96%
COc1ccc2cc(C3CN(C(=O)C4CCOCC4)CCO3)ccc2c1 (stereo not given),–,90.24% and 38% and 72.69%
Cc1ccsc1CNC(=O)c1ccc(N2CCNC2=O)cc1,-9.9%,–
CN1CCN(Cc2cn3c(n2)CN(Cc2ccc(F)cc2)CC3)CC1.O=C(O)C(F)(F)F.O=C(O)C(F)(F)F.O=C(O)C(F)(F)F,11.14%,–
Cc1nnc2n1CCN(CCOc1ccccc1)C2,–,-26.14% and -25.56% and -5.728%
CCCN(C(=O)c1ccncc1)c1nc2c(s1)CCc1c-2cnn1C,11.45%,–
CC(=O)NC1CCCN(C(=O)NCc2cccnc2N(C)C)C1 (stereo not given),-28.43%,–
Cc1nnc2n1CCN(C(=O)c1cc(C)n(-c3cccnc3)c1C)C2,–,-3.499% and -16.38% and -11.58%
CCN(CC1CCOC1)C(=O)c1ccccc1S(=O)(=O)CC (stereo not given),6.872%,–
COc1cc(NC(=O)c2ccc(F)cc2Cl)c(C(=O)N(C)C)cc1OC,-12.25%,–
Cn1cc(CN2CCC3(CC2)CC(Nc2nccs2)CO3)cn1.O=C(O)C(F)(F)F (stereo not given),18.81%,–
Cn1ccnc1C(=O)N1CCC2(CCN2Cc2ccc(F)cc2)C1.O=C(O)C(F)(F)F (stereo not given),-1.35%,–
COCCN(C(=O)c1cnccn1)c1nc2c(s1)CCc1c-2cnn1C,-10.14%,–
Cn1cnc2cc(NC(=O)c3n[nH]c4c3CCC4)ccc21,–,-48.98% and -33.08%

Structure (SMILES),Percent Effect,Percent Effect (10 mM as filed; unlikely as a test dose)
Cc1nc2cc(O)nn2c(C)c1CCC(=O)NCc1cc(Br)cs1,3.643%,–
CC(NC(=O)NCCn1ccnc1)c1ccc2c(c1)OCCO2 (stereo not given),-2.596%,–
CCOc1ccnc(N2CCN(C(=O)c3c(CC)noc3C)CC2)n1,-6.802%,–
Cc1ccc(-c2cccc(CC3(C(=O)O)CCOCC3)c2)c(C)c1,-5.038%,–
COc1ccc(OCCc2cc(C3CNCCO3)nn2C)cc1 (stereo not given),0.06458%,–
CCCc1nnc(NC(=O)N2CCCC(NC(C)=O)C2)s1 (stereo not given),–,54.93% and 67.74%
CC(C)c1cc(NC(=O)c2ccc(NC3CC3)nc2)[nH]n1,15.54%,–
COc1cccc(-n2c(C)cc(C(=O)NC(C)(C)C(N)=O)c2C)c1,5.357%,–
Cn1c(C2CC2)nc2c1CCN(Cc1nc(-c3ccsc3)no1)C2,–,19.95% and 27.05% and 21.39%
CCOC(=O)c1sc2ccsc2c1CNC(=O)CCOC,-1.34%,–
CC(=O)N1CCOC(c2c(C(=O)NCCN(C)C)sc3ccccc23)C1 (stereo not given),3.684%,–
CC/N=c1\nc(NCC)nc2n1C(O)(Nc1cccc(C)c1C)CS2 (stereo not given),–,-13.62% and 2.28%
CCn1c(C)nc2cc(NC(=O)C3CN(C(C)=O)C3)ccc21,-0.5895%,–
COCc1noc(-c2ccc(N3CCCCC3COC)nc2)n1 (stereo not given),–,46.38% and 65.96% and 53.91%
N#Cc1c(C2CCOC2)cc(-c2ccc(N3CCCCC3)cc2)nc1N (stereo not given),–,29.44% and 63.96% and 52.39%
COc1cc(CNCc2ccnc(N3CCCCC3)c2)cc(OC)c1,3.028%,–
CC(NC(=O)Nc1ccc(OC2CCCC2)cc1)c1nc[nH]n1 (stereo not given),–,68.07% and 85.04%
CC(=O)Nc1ncc(S(=O)(=O)Nc2ccc(C)cc2)s1,–,-23.3% and -22.01%
CN1CCOC(C(=O)Nc2ccc3c(c2)nc(C2CC2)n3C)C1 (stereo not given),–,-13.44% and -13.85%
c1cc(-c2nc(CN3CCc4c(ncn4C4CC4)C3)cs2)cs1,–,57.35% and 45.82% and 61.3%
CNC(=O)CCC(=O)N1CCOC(c2ccc3cc(OC)ccc3c2)C1 (stereo not given),–,98.94% and 98.67% and 101%
CN1CCC(c2cccc(Cc3ccc(C(F)(F)F)cc3)n2)CC1,3.398%,–
COc1cccc(OCC2CCCN(C(=O)c3cnc(C)nc3O)C2)c1 (stereo not given),-6.706%,–
O=C(Cn1cc(Cl)cn1)Nc1ccc2c(c1)OCO2,–,-26.57% and -36.31%
c1ccc(OCCN2CCC(c3cnccn3)CC2)cc1,9.194%,–
